TRHR enhancer = TRH receptor (human) allosteric enhancement; P34981; TRHR cells, fluo-8 calcium fluorescence, EC20 TRH enhancement; enhancement, % at 2 µM; 0.66% of 360,000 active; in the data active = enhancement above about 30%
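TRHR-expressing cells loaded with fluo-8 calcium dye were read kinetically (ex 480/em 530) during compound addition, then stimulated with an EC20 of TRH (10 nM final). Enhancement of the Gq-mediated intracellular calcium response was scored.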
D1 antag = antagonists of human D1 dopamine receptor; P21728; HEK293 TREx D1 cells, calcium flux, dopamine EC80; stronger effect = lower value; activity change, negative = inhibition, % at 10 µM; 3.2% of 360,000 active; in the data active = activity change below about -30%
Target sequence (P21728 whole entry, looked up): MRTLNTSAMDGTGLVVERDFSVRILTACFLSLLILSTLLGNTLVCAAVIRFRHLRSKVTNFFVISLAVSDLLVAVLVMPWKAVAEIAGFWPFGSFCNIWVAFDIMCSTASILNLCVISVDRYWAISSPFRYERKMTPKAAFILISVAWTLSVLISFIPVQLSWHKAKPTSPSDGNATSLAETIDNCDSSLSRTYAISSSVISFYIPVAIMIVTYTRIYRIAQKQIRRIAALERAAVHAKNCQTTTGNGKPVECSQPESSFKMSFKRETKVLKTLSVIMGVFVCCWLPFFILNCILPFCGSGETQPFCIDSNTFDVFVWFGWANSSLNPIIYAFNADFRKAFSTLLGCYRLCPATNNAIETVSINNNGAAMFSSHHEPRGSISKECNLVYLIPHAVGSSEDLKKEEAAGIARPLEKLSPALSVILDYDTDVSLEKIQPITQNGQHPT
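Compound effects on dopamine-evoked calcium signalling were measured in tetracycline-induced HEK293 Trex D1 cells. Dopamine at EC80 followed a 180 s compound pre-read, and fluorescence was tracked kinetically for 180 s more.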
D1 agonist = activates the human D1 dopamine receptor; P21728; HEK293 T-REx D1 cells, calcium flux, agonist mode; activation, % at 2 µM; 1% of 360,000 active
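Tetracycline-induced HEK293 TREx D1 cells, force-coupled to calcium signalling, were dye-loaded with a no-wash calcium kit. Compound was pin-added after a 10 s baseline. Fluorescence was read kinetically at 1 cycle/s for 180 s, with calcium rises flagged as agonism.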
TRHR agonist = activates the human TRH receptor; activation, % at 2 µM; AID 493084; 0.18% of 360,000 active; P34981; TRHR cells, calcium flux fluo-8, FDSS agonist mode
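Read-out: compound-evoked intracellular calcium rise in TRHR cells, fluo-8 dye, kinetic FDSS fluorescence at 1 s/cycle following a 10-cycle baseline. Cells cultured overnight before dye loading (30 min–1.5 h, RT).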
D1 potentiator = human D1 dopamine receptor positive modulation; HEK293 TREx D1 cells, calcium flux, dopamine EC20 potentiation; potentiation, % at 10 µM; AID 504651; 0.036% of 360,000 active; P21728; in the data active = potentiation above about 30%
Large screens that a line does not name were inactive. Most compounds without a hit are left out; they make up all but 4.6% or so of the library. Cut-off read from the data, not from the text of the source, unless noted: active = activation above about 30%; inactive = the rest.

Cc1ccc2c(c1)C1CN(C)CCC1N2C(=O)c1ccc(Cl)c(S(=O)(=O)N2CCOCC2)c1 (configuration not stated)	D1 antag -44.9
Cn1nc(C(F)(F)F)c(-c2cccc(C(F)(F)F)c2)c1NC(=O)Nc1ccc(F)cc1	D1 antag -31
CC(C)OC(=O)/C(C#N)=C/c1cn(C)c2ccccc12	D1 antag -38.7
CS(=O)(=O)N(CC(=O)N1CCN(c2ccc(F)cc2)CC1)c1cccc(Cl)c1	none
Cn1c(CN2CCCC2)nc2cc(NS(=O)(=O)c3ccc(Cl)cc3)ccc21	D1 agonist 47
COc1cccc(C(c2nnnn2CC2CCCO2)N2CCN(C(=O)c3ccco3)CC2)c1OC (configuration not stated)	D1 antag -38.1
Cc1ccc(NC(=O)CCN2C(=O)c3ccccc3C2=O)cc1	none
CCc1ccccc1OCC(=O)Nc1cccc(S(=O)(=O)N2CCCC2)c1	D1 antag -30.0
CC(C)OCCCn1c(=O)c2ccccc2n2c(-c3ccc(F)cc3)nnc12	none
CCCCNc1nc(-c2ccccc2)nc(-n2ccnc2)n1	D1 antag -38
CCOc1cc(N(CC)CC)ccc1/C=C(/C#N)c1nc2ccccc2[nH]1	D1 agonist 57, TRHR agonist 41
O=C(CN1CCCCCCC1)N/N=C/c1ccc([N+](=O)[O-])o1	none
COc1cc2c(cc1OC)C1Cc3ccc(OC)c(OC)c3CN1CC2 (configuration not stated)	D1 antag -74.3
Cc1ccc(CSc2nc(N)cc(N)n2)cc1	none
COc1cccc(CNC(=O)CCCNS(=O)(=O)c2cccs2)c1	D1 antag -92
COc1ccc(NC(=O)CC2C(=O)N(c3cccc(OC)c3)C(=O)N2CCC2=CCCCC2)cc1 (configuration not stated)	none
COc1ccc(C(=O)/C=C/c2cn(CC(O)CN3CCN(C)CC3)c3ccccc23)cc1OC (configuration not stated)	none
O=[N+]([O-])c1cccnc1N1CCC(c2cc(-c3ccc(Cl)cc3)n[nH]2)CC1	D1 antag -33.1
O=[N+]([O-])c1cc(-c2nc(-c3ccco3)no2)ccc1NCc1ccccc1	none
COc1ccc(NC(=O)Nc2ccccc2F)c(C)c1	D1 antag -37
CNC(=O)C1CCC(Cn2c(=O)c3sccc3n(Cc3ccccc3)c2=O)CC1 (configuration not stated)	none
OC(CN1CCN(c2cccc(Cl)c2)CC1)c1ccccc1 (configuration not stated)	D1 antag -35
Cc1ccc(-n2nc3c(=O)n(CC(=O)NCc4ccco4)nc(C)c3c2C)cc1	D1 antag -34
O=C(c1ccc(S(=O)(=O)Nc2ccccc2)cc1)N1CCCC(C(F)(F)F)C1 (configuration not stated)	D1 agonist 51
O=C(CCc1ccccc1)N/N=C/c1cc(Br)ccc1O	D1 antag -43
Cc1ccc(S(=O)(=O)N2CCOCC2)cc1NC(=O)COC(=O)c1cc(=O)[nH]c2ccccc12	D1 antag -41.3
COc1ccc(CNC(=O)Cn2ncc3c4ccccc4n(Cc4cccc(Cl)c4)c3c2=O)cc1	none
O=C(CCc1nnc(Cc2c[nH]c3ccccc23)o1)NCC1CC12CCCCC2 (configuration not stated)	none
N#Cc1sc2nc(-c3cccs3)cc(-c3ccc(Cl)cc3)c2c1N	D1 antag -32
O=C(c1ccc2c(c1)N(Cc1ccccc1)C(=O)c1ccccc1S2(=O)=O)N1CCN(Cc2ccccc2)CC1	none
CC(C)c1nnc(N2C(=O)C(O)=C(C(=O)c3cccs3)C2c2ccccc2)s1 (configuration not stated)	D1 agonist 269.7, TRHR agonist 169.3 (no result: D1 antag)
C/C(O)=c1/cnc2nc3ccccc3n2c1=O	D1 antag -44
COc1ccccc1Cn1c(-c2ccccc2OC)nc2ccccc21	TRHR enhancer 37
CCOC(=O)c1ccc(OC(=O)c2cn(-c3ccc(C)cc3)c(=O)c3ccccc23)cc1	none
O=C(c1cccc(N2C(=O)c3ccccc3C2=O)c1)N1CCCCCC1	none
Cc1cc(NC(=O)CSc2nc3ccccc3c(=O)n2CCCC(=O)NCc2ccccc2)n[nH]1	D1 antag -35
Cc1cc(C)c2oc(-c3cccc(NC(=O)c4ccc(-c5cccc([N+](=O)[O-])c5)o4)c3)nc2c1	none
Cc1ccc(-n2ncc(C(=O)NCCCN3CCCCC3)c2C2CCN(C(=O)OC(C)(C)C)CC2)cc1	none
CCc1cc2c(cc3c(=O)n(CC(=O)NC(C)C)nc(CC)n32)s1	none
CNc1ccc2c3c(cccc13)C(=O)N(C)C2=O	TRHR enhancer 46.9, D1 antag -38.1, D1 agonist 337.8, TRHR agonist 261.7
COc1ccc(-c2nc(SCC(=O)NC3CCCC3)c(-c3ccc(C)cc3)[nH]2)cc1OC	none
Cc1ccc(C)c(N2CCN(C(=S)NC3CCCCC3)CC2)c1	none
Cc1cc(NC(=O)CS(=O)(=O)c2cn(Cc3ccc(F)cc3)c3ccccc23)no1	D1 antag -39
CCOc1ccc(C(=O)CC(NCc2cccs2)C(=O)O)cc1 (configuration not stated)	D1 antag -30
CCCC(=O)O[C@]1(C(=O)COC(C)=O)CC[C@H]2[C@@H]3C[C@H](F)C4=CC(=O)C=C[C@]4(C)[C@@]3(F)[C@@H](O)C[C@@]21C	none
Cc1ccc2nc(Cl)c(CNCc3ccccc3)cc2c1	D1 antag -35
CN(c1ccccc1)S(=O)(=O)c1cccc(NC(=O)c2cc(=O)c3ccccc3o2)c1	D1 antag -34
CCN(CC)c1ccc(/C=C(/C#N)c2nc3ccc(C)cc3[nH]2)c(OC(C)C)c1	D1 agonist 100, TRHR agonist 83
CCOc1ccc(CCNS(=O)(=O)c2c(C)nc3sc(C)cn3c2=O)cc1OCC	none
Fc1ccc(Nc2nc(-c3cccc(Cl)c3)c3c(n2)-c2ccccc2OC3)c(F)c1	none
CCc1ccc(NC(=O)C(=O)NCC(c2cccnc2)N2CCN(c3ccc(F)cc3)CC2)cc1 (configuration not stated)	none
COc1ccc(Cl)cc1NC(=O)Cn1c(=O)n2nc(-c3ccccc3)nc2c2ccccc21	none
CC1=C(C(=O)Nc2cc(Cl)ccc2C)C2(CCCCC2)OC1=O	D1 agonist 32
CCOc1ccc(N(C)C(CNS(=O)(=O)c2ccccc2)c2ccccc2)cc1 (configuration not stated)	none
COC(=O)c1ccccc1NC(=O)COC(=O)CO/N=C(\C)c1ccc2c(c1)OCO2	D1 antag -31
O=S(=O)(NCc1ccc(C(F)(F)F)cc1)c1ccc(-n2cnnn2)cc1	D1 antag -39.5
CCOC(=O)c1ccc(NC(=O)CN(C)S(=O)(=O)c2ccc(Br)s2)cc1	D1 antag -38
CN(C)c1ccc(NS(=O)(=O)c2ccc(-c3csnn3)cc2)cc1	D1 agonist 30
